The text below walks through data of PubChem BioAssay AID1211 (NMMLSC, 2008).

Unmarked numbers belong to inactive results. Active and inactive are the calls of the source. The rule behind the calls is not given here.

The target in the experiment is Estrogen receptor (Homo sapiens) (UniProt P03372). The experiment in a line: displacement of fluorescent estrogen from ERalpha – cell-based, Cos7 ERalpha-GFP, flow cytometry, primary screen (AID 1211).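 Note: 0% = DMSO vehicle wells and 100% = no E2-Alexa633 signal left.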 The following applies: fluorescent ligand competition, at 10 µM, hits give high values. (In flow cytometry, cells or beads pass a laser one at a time.)
Estrogen receptor (Homo sapiens), sequence (P03372 whole entry, looked up): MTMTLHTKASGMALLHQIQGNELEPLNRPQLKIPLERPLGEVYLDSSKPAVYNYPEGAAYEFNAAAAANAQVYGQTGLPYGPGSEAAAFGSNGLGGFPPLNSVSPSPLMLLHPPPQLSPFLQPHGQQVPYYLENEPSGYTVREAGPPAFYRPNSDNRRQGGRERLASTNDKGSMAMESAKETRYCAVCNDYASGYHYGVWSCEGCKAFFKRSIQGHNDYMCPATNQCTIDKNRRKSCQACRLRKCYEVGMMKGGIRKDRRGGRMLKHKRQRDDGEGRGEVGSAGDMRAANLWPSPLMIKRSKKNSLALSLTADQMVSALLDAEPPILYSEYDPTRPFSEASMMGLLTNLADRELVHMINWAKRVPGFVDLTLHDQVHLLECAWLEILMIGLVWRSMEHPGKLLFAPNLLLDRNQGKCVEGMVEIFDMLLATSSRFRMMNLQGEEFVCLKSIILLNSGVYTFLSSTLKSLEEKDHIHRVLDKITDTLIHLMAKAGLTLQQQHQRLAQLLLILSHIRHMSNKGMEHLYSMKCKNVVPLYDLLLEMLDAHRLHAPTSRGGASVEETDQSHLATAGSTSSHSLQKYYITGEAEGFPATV
`C=CCn1c(COc2ccccc2F)nnc1SCC(=O)NC(=O)NCc1ccco1`: the inhibition of ligand binding was 11%.
Take `Cc1ccccc1-n1nc(-c2ccc(N)cc2)cc1N`: the inhibition of ligand binding was 7%.
Regarding `Cc1ccc2c(c1)[C@H]1OCC[C@H]1[C@@H](c1ccncc1)N2`, the inhibition of ligand binding was 34%.
For `Cc1nn(-c2ccccc2)c2sc(C#N)c(N)c12` the value was 17%; for `Cc1noc(C)c1CSCC(=O)OCC(=O)Nc1sccc1C#N`, 2%.
Under `COc1cc(C2C(C#N)=C(N)Oc3cc(C)oc(=O)c32)cc2c1OCO2` (centres undefined) stands 9%; under `CC1(C)CC(=O)C=C(NC2CC(C)(C)NC(C)(C)C2)C1`, 0%.
For the compound `Cc1cc(C)c2c(c1)NC(c1cc3c(cc1Br)OCO3)C1CC=CC21` (centres undefined), the inhibition of ligand binding is 79% (active).
Turning to `Cc1csc(C(C#N)C(=O)c2ccncc2)n1` (centres undefined), the inhibition of ligand binding was 33%.
As for `COc1cc2c3c(c1)/C(=C1/SC(NC(C)=O)=NC1=O)C(=O)N3C(C)(C)C=C2C`, the inhibition of ligand binding was 29%.
For `O=C(O)c1cc(Cl)c2c(c1)[C@@H]1C=CC[C@@H]1[C@H](c1ccc(S(=O)(=O)N3CCOCC3)cc1)N2` the value was 42%; for `CCCCCCc1cc2c3c(c(=O)oc2cc1OCC(N)=O)CCC3`, 3%; for `CCOc1cc2c(c([N+](=O)[O-])c1)NC(c1ccccc1)C1CC=CC21` (centres undefined), 12%.
Take `C=C1C2C[C@H](O)C(C)(C)[C@@]2(O)[C@H](O)C[C@]23C[C@@](C)(O)[C@H](CC[C@H]12)[C@H]3O` (some centres undefined): the inhibition of ligand binding is 30%.
As for `CCOc1ccc(NS(=O)(=O)c2ccc3c(c2)[C@H]2C=CC[C@H]2[C@@H](c2ccc(C(=O)O)cc2)N3)cc1`, the inhibition of ligand binding is 66% (active).
Under `CC1(C)C=C(c2ccc(O)cc2)CC(C)(C)N1` stands 8%.
Turning to `Cc1ccc(OCc2ccoc2C(=O)O)cc1C`, the inhibition of ligand binding is 0%.
For `CC(C)C1Nc2ccc(S(N)(=O)=O)cc2C2C=CCC21` (centres undefined) the value was 70% (active); for `O=C1CC(c2ccc3c(c2)OCO3)c2ccc3ccccc3c2N1` (centres undefined), 0%.
Under `COc1ccc2[nH]c3c(c2c1)CCNC3=O` stands 21%.
As for `CCNC(=O)N1c2ccc(OCC)cc2C(C)=CC1(C)C`, the inhibition of ligand binding is 10%.
For the compound `CCOc1ccc(NS(=O)(=O)c2ccc3c(c2)[C@H]2C=CC[C@H]2[C@@H](c2cccc([N+](=O)[O-])c2)N3)cc1`, the inhibition of ligand binding was 0%.
For `COc1ccc(Oc2ccc3c(c2)c2c4n3CCNC4CCC2)cc1` (centres undefined) the value was 0%.
For `COc1ccc(C2CC(=O)Nc3ccccc3S2(=O)=O)cc1OC` (centres undefined) the value was 0%; for `CCc1cc2c3c(c(=O)oc2cc1OCC(=O)O)CCCC3`, 10%.
As for `COc1cccc2sc(Nc3nnc(-c4ccc(F)cc4)o3)nc12`, the inhibition of ligand binding was 17%.
For `O=C(O)c1ccc2c(c1)C1C=CCC1C(c1cccc([N+](=O)[O-])c1)N2` (centres undefined) the value was 72% (active); for `O=[N+]([O-])c1ccc(Cl)c2c1C1C=CCC1C(c1ccccn1)N2` (centres undefined), 53%.
In the case of `c1coc(C2Nc3ccccc3C3OCCC23)c1` (centres undefined), the inhibition of ligand binding is 41%.
For `O=c1cc(CSc2nnnn2-c2ccccc2)nc(Nc2ccc(F)cc2)[nH]1` the value was 26%; for `CSCCC(NC(=O)c1ccco1)C(=O)OCC(=O)Nc1sccc1C#N` (centres undefined), 4%; for `CCCOc1cc2oc(=O)c3c(c2cc1CC)CCCC3`, 0%.
For `CC(=O)c1ccc2c(c1)C1C=CCC1C(c1ccc(S(=O)(=O)N3CCOCC3)cc1)N2` (centres undefined) the value was 0%; for `CC12CCCCC1(O)[N+](=O)C1=C(CCCC1)N2[O-]` (centres undefined), 3%; for `CCOc1cc2c(cc1OCC)C(C(CC)CC)NCC2` (centres undefined), 0%.
For `CC(=O)c1ccc2c(c1)C1C=CCC1C(c1cccc([N+](=O)[O-])c1)N2` (centres undefined) the value was 68% (active); for `Nc1ccc(-c2nc3c(Cl)c(N)ccc3[nH]2)cc1`, 14%; for `Cc1ccc(-n2cc3c(c(C#N)c2=N)CC(C)(C)CC3=O)cc1`, 35%.
On to `CCC1(CC)NC(=O)N(CC(=O)Nc2sc3c(c2C(N)=O)CCC3)C1=O`, for which the inhibition of ligand binding is 38%.
